Measurements: PubChem BioAssay AID624123 (The Scripps Research Institute Molecular Screening Center, 2012)
The source made the active and inactive calls. The rule behind the calls is not given here.

assay: quenching of GFP signal – biochemical, fluorescence, dose response, round 1, artefact control for Rin1-Abl interaction inhibitor project, late-stage follow-up (AID 624123); conditions: GFP fluorescence interference/quenching counterscreen

Compound | IC50
CN(C(=O)c1ccc(NC(=O)Cc2ccc(NC(=O)C3CCN(C(=O)c4cccc(F)c4)CC3)cc2)cc1)C1CC1 | > 67.5 µM (inactive)
CN(C(=O)c1ccc(NC(=O)Cc2ccc(NC(=O)C3CCN(C(=O)c4ccc(F)cc4)CC3)cc2)cc1)C1CC1 | > 67.5 µM (inactive)
CN(C(=O)c1ccc(NC(=O)Cc2ccc(NC(=O)C3CCN(C(=O)c4ccccc4)CC3)cc2)cc1)C1CC1 | > 67.5 µM (inactive)
COc1ccc(C(=O)N2CCC(C(=O)Nc3ccc(CC(=O)Nc4ccc(C(=O)N(C)C5CC5)cc4)cc3)CC2)cc1 | > 67.5 µM (inactive)
